# Tests used:
# Assay in all cases: DAPPL (digital affinity profiling via proximity ligation, sequencing); 10 mM Tris-HCl pH 7.5, 50 mM NaCl, 1 mM DTT, 4% glycerol, room temperature, 30 min; GST-TFs on glutathione beads, 16-mer random dsDNA library, 0.1% formaldehyde crosslink after washing; high values mean tight binding
# Conditions in all cases: protein: recombinant; tags: N-terminal GST; dsDNA, one strand shown
# ERF = target: T1, ERF (Homo sapiens, UniProt P50548 1-548)
# T1 sequence: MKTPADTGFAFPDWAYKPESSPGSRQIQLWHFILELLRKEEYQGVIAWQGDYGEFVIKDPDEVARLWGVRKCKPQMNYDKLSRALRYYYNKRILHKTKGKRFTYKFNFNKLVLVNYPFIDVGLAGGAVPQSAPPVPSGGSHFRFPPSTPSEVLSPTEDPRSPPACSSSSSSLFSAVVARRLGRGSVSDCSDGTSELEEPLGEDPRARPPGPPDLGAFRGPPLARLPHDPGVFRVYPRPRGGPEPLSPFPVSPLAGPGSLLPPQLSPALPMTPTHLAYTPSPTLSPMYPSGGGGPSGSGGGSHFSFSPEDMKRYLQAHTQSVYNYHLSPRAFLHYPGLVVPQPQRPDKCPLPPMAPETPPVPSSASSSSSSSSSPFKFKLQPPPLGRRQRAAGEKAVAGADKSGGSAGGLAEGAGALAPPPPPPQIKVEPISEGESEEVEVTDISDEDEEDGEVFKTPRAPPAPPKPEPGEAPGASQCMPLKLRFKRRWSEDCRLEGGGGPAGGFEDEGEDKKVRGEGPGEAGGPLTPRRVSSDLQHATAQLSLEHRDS
# Procedure, shortened: (§1)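 Human transcription factors carrying a GST fusion were produced in yeast, bound to glutathione beads, tagged with DNA barcodes and pooled together with a tag-only sample. Each pool was held with 200 nmole of a random double-stranded 16-mer DNA library in Tris/NaCl/DTT/glycerol buffer for 30 min at room temperature, then washed, crosslinked in 0.1% formaldehyde, proximity-ligated with BsaI/T4 ligase (1 h, 37 °C), PCR-amplified and sequenced on an Illumina NextSeq500. Binding signal is the read frequency of each hexamer for a given factor divided by its frequency in the tag-only sample.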
# ETV3L = target: T2, ETV3L (Homo sapiens, UniProt Q6ZN32 1-361)
# T2 sequence: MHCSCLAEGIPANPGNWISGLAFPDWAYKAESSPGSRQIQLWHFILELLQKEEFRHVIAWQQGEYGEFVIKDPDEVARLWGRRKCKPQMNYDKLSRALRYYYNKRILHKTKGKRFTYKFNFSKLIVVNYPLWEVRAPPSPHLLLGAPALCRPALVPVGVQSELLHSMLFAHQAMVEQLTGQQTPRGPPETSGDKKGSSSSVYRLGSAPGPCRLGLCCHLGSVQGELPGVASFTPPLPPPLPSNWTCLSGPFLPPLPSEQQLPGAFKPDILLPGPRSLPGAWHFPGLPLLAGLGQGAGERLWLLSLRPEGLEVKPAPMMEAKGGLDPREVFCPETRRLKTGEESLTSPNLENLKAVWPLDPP
# Procedure, shortened: as §1
# ETS2 = target: T3, ETS2 (Homo sapiens, UniProt P15036 1-469)
# T3 sequence: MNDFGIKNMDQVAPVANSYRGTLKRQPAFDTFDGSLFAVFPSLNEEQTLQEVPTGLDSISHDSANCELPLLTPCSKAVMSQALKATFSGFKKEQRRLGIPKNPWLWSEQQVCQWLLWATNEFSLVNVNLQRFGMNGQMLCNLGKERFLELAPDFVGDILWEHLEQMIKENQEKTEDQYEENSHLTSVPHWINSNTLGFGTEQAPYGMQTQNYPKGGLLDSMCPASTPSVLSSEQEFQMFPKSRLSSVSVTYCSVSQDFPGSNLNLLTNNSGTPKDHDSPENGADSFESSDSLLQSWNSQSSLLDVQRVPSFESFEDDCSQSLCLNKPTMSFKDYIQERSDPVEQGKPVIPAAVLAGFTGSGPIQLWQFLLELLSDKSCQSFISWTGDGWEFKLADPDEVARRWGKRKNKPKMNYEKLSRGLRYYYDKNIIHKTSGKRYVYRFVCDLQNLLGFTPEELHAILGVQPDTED
# Procedure, shortened: as §1
# SPDEF = target: T4, SPDEF (Homo sapiens, UniProt O95238 1-335)
# T4 sequence: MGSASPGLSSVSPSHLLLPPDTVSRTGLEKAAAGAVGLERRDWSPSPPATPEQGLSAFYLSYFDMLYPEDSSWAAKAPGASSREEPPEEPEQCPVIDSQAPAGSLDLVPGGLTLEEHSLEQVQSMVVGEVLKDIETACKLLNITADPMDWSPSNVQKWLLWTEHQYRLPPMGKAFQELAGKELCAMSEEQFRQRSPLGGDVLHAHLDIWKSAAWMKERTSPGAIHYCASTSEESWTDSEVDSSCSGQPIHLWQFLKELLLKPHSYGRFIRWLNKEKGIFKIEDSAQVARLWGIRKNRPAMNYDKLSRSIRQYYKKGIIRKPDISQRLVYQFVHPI
# Procedure, shortened: as §1
# ETV7 = target: T5, ETV7 (Homo sapiens, UniProt Q9Y603 1-341)
# T5 sequence: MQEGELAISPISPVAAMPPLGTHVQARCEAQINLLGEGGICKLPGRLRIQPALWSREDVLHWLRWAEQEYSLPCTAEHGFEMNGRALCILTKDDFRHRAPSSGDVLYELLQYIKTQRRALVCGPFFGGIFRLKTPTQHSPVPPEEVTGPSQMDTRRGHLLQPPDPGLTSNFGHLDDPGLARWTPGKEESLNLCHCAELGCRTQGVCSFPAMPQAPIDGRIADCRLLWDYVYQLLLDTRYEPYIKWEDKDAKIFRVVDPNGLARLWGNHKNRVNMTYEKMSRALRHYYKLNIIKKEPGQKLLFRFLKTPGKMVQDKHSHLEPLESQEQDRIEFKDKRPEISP
# Procedure, shortened: as §1
# ELF5 = target: T6, ELF5 (Homo sapiens, UniProt Q9UKW6-2 1-255)
# T6 sequence: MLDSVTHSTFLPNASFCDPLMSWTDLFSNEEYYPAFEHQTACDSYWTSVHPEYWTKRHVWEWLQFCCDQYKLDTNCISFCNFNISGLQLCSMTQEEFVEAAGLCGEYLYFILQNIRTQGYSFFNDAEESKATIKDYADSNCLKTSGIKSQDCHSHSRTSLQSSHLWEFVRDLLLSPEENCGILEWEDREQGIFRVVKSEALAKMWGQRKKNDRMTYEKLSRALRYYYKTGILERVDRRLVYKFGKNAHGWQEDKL
# Procedure, shortened: as §1
# ETV3 = target: T7, ETV3 (Homo sapiens, UniProt P41162-2 1-143)
# T7 sequence: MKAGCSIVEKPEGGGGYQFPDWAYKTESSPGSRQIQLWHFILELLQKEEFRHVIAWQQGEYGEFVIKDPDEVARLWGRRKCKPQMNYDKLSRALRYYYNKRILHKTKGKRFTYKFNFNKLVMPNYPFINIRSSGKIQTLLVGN
# Procedure, shortened: as §1
# ETV6 = ETV6 (Homo sapiens, UniProt P41212 1-452)
# Procedure, shortened: as §1
# Sequence of ETV6 (P41212 whole entry): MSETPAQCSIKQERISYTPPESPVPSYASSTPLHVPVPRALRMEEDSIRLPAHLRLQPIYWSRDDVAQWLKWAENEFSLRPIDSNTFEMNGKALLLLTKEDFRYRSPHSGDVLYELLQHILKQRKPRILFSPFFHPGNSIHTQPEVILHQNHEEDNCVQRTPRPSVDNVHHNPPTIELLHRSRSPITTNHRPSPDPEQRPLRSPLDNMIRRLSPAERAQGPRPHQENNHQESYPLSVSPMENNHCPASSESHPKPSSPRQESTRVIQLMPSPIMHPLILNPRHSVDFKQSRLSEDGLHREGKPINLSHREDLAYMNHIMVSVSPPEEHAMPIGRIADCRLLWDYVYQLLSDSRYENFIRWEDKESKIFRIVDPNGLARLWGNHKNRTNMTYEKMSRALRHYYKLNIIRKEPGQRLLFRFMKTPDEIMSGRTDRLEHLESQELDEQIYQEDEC
Sequence,binding signal (ERF),binding signal (ETV3L),binding signal (ETS2),binding signal (SPDEF),binding signal (ETV7),binding signal (ELF5),binding signal (ETV3),binding signal (ETV6)
CGGCAT,"1.09 fold enrichment (6-mer frequency, TF over GST control)","1.23 fold enrichment (6-mer frequency, TF over GST control)","1.17 fold enrichment (6-mer frequency, TF over GST control)","1.22 fold enrichment (6-mer frequency, TF over GST control)","1.07 fold enrichment (6-mer frequency, TF over GST control)","1.07 fold enrichment (6-mer frequency, TF over GST control)","1.19 fold enrichment (6-mer frequency, TF over GST control)","1.21 fold enrichment (6-mer frequency, TF over GST control)"
TGCTTG,"1.14 fold enrichment (6-mer frequency, TF over GST control)","1.13 fold enrichment (6-mer frequency, TF over GST control)","1.14 fold enrichment (6-mer frequency, TF over GST control)","1.11 fold enrichment (6-mer frequency, TF over GST control)","1.19 fold enrichment (6-mer frequency, TF over GST control)","1.04 fold enrichment (6-mer frequency, TF over GST control)","1.17 fold enrichment (6-mer frequency, TF over GST control)","1.11 fold enrichment (6-mer frequency, TF over GST control)"
CGGATA,"1.17 fold enrichment (6-mer frequency, TF over GST control)","1.13 fold enrichment (6-mer frequency, TF over GST control)","1.3 fold enrichment (6-mer frequency, TF over GST control)","1.93 fold enrichment (6-mer frequency, TF over GST control)","1.09 fold enrichment (6-mer frequency, TF over GST control)","1.37 fold enrichment (6-mer frequency, TF over GST control)","1.33 fold enrichment (6-mer frequency, TF over GST control)","1.21 fold enrichment (6-mer frequency, TF over GST control)"
TATACT,"1.3 fold enrichment (6-mer frequency, TF over GST control)","1.29 fold enrichment (6-mer frequency, TF over GST control)","1.38 fold enrichment (6-mer frequency, TF over GST control)","1.52 fold enrichment (6-mer frequency, TF over GST control)","1.31 fold enrichment (6-mer frequency, TF over GST control)","1.34 fold enrichment (6-mer frequency, TF over GST control)","1.34 fold enrichment (6-mer frequency, TF over GST control)","1.45 fold enrichment (6-mer frequency, TF over GST control)"
TAATGG,"1.17 fold enrichment (6-mer frequency, TF over GST control)","1.23 fold enrichment (6-mer frequency, TF over GST control)","1.28 fold enrichment (6-mer frequency, TF over GST control)","1.22 fold enrichment (6-mer frequency, TF over GST control)","1.2 fold enrichment (6-mer frequency, TF over GST control)","1.32 fold enrichment (6-mer frequency, TF over GST control)","1.28 fold enrichment (6-mer frequency, TF over GST control)","1.31 fold enrichment (6-mer frequency, TF over GST control)"
TGTACA,"1.28 fold enrichment (6-mer frequency, TF over GST control)","1.23 fold enrichment (6-mer frequency, TF over GST control)","1.24 fold enrichment (6-mer frequency, TF over GST control)","1.67 fold enrichment (6-mer frequency, TF over GST control)","1.36 fold enrichment (6-mer frequency, TF over GST control)","1.12 fold enrichment (6-mer frequency, TF over GST control)","1.17 fold enrichment (6-mer frequency, TF over GST control)","1.29 fold enrichment (6-mer frequency, TF over GST control)"
CGAGCA,"1.17 fold enrichment (6-mer frequency, TF over GST control)","1.13 fold enrichment (6-mer frequency, TF over GST control)","1.06 fold enrichment (6-mer frequency, TF over GST control)","1.18 fold enrichment (6-mer frequency, TF over GST control)","1.06 fold enrichment (6-mer frequency, TF over GST control)","1.03 fold enrichment (6-mer frequency, TF over GST control)","1.04 fold enrichment (6-mer frequency, TF over GST control)","1.06 fold enrichment (6-mer frequency, TF over GST control)"
TCTCAT,"1.26 fold enrichment (6-mer frequency, TF over GST control)","1.32 fold enrichment (6-mer frequency, TF over GST control)","1.26 fold enrichment (6-mer frequency, TF over GST control)","1.33 fold enrichment (6-mer frequency, TF over GST control)","1.11 fold enrichment (6-mer frequency, TF over GST control)","1.24 fold enrichment (6-mer frequency, TF over GST control)","1.37 fold enrichment (6-mer frequency, TF over GST control)","1.14 fold enrichment (6-mer frequency, TF over GST control)"
TGCATT,"1.45 fold enrichment (6-mer frequency, TF over GST control)","1.39 fold enrichment (6-mer frequency, TF over GST control)","1.34 fold enrichment (6-mer frequency, TF over GST control)","1.41 fold enrichment (6-mer frequency, TF over GST control)","1.22 fold enrichment (6-mer frequency, TF over GST control)","1.25 fold enrichment (6-mer frequency, TF over GST control)","1.34 fold enrichment (6-mer frequency, TF over GST control)","1.35 fold enrichment (6-mer frequency, TF over GST control)"
CGAAGC,"1.38 fold enrichment (6-mer frequency, TF over GST control)","1.2 fold enrichment (6-mer frequency, TF over GST control)","1.33 fold enrichment (6-mer frequency, TF over GST control)","1.18 fold enrichment (6-mer frequency, TF over GST control)","1.44 fold enrichment (6-mer frequency, TF over GST control)","1.19 fold enrichment (6-mer frequency, TF over GST control)","1.34 fold enrichment (6-mer frequency, TF over GST control)","1.14 fold enrichment (6-mer frequency, TF over GST control)"
TCTCGC,"1.75 fold enrichment (6-mer frequency, TF over GST control)","1.81 fold enrichment (6-mer frequency, TF over GST control)","1.91 fold enrichment (6-mer frequency, TF over GST control)","1.63 fold enrichment (6-mer frequency, TF over GST control)","1.68 fold enrichment (6-mer frequency, TF over GST control)","1.71 fold enrichment (6-mer frequency, TF over GST control)","1.79 fold enrichment (6-mer frequency, TF over GST control)","1.62 fold enrichment (6-mer frequency, TF over GST control)"
TGCACA,"1.22 fold enrichment (6-mer frequency, TF over GST control)","1.13 fold enrichment (6-mer frequency, TF over GST control)","1.06 fold enrichment (6-mer frequency, TF over GST control)","1.21 fold enrichment (6-mer frequency, TF over GST control)","1.02 fold enrichment (6-mer frequency, TF over GST control)","1.07 fold enrichment (6-mer frequency, TF over GST control)","1.18 fold enrichment (6-mer frequency, TF over GST control)","1.06 fold enrichment (6-mer frequency, TF over GST control)"
TGATCC,"1.23 fold enrichment (6-mer frequency, TF over GST control)","1.28 fold enrichment (6-mer frequency, TF over GST control)","1.25 fold enrichment (6-mer frequency, TF over GST control)","1.63 fold enrichment (6-mer frequency, TF over GST control)","1.12 fold enrichment (6-mer frequency, TF over GST control)","1.35 fold enrichment (6-mer frequency, TF over GST control)","1.24 fold enrichment (6-mer frequency, TF over GST control)","1.26 fold enrichment (6-mer frequency, TF over GST control)"
GCGTTC,"1.11 fold enrichment (6-mer frequency, TF over GST control)","1.15 fold enrichment (6-mer frequency, TF over GST control)","1.21 fold enrichment (6-mer frequency, TF over GST control)","1.02 fold enrichment (6-mer frequency, TF over GST control)","1.23 fold enrichment (6-mer frequency, TF over GST control)","1.03 fold enrichment (6-mer frequency, TF over GST control)","1.11 fold enrichment (6-mer frequency, TF over GST control)","1.12 fold enrichment (6-mer frequency, TF over GST control)"
GTGACC,"1.24 fold enrichment (6-mer frequency, TF over GST control)","1.26 fold enrichment (6-mer frequency, TF over GST control)","1.25 fold enrichment (6-mer frequency, TF over GST control)","1.32 fold enrichment (6-mer frequency, TF over GST control)","1.3 fold enrichment (6-mer frequency, TF over GST control)","1.25 fold enrichment (6-mer frequency, TF over GST control)","1.38 fold enrichment (6-mer frequency, TF over GST control)","1.1 fold enrichment (6-mer frequency, TF over GST control)"
